G9a block = blocks human histone lysine methyltransferase G9a | G9a H3K9 monomethylation, AlphaScreen, 2 h | Potency, µM (top dose mostly 102 µM), without a hit: at the top dose activity, negative = inhibition, usual class: inhibitors | 350,000 tested, 8.8% active; also: % is scaled to controls: 0 for no effect and ±100 for the full control effect; nearly all actives have a fitted effect of over 75% in size
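G9a (20 nM) was preincubated 15 min with compound, then reacted 2 h at room temperature with 500 nM biotin-H3K9 peptide and 20 µM SAM. Monomethyl-H3K9 detected by AlphaScreen using anti-H3K9me1 antibody.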
HP1b binding inh = blocks HP1-beta chromodomain binding to methylated histone tails; AlphaScreen HP1-beta / biotin-H3K9me3 peptide binding; Potency, µM (highest dose often 114 µM), inactives show at the highest dose activity change, negative = inhibition, most hits filed as inhibitors; 390,000 tested, 0.56% active; also: nearly all actives have a fitted effect of over 70% in size
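HP1-beta protein (50 nM final) preincubated 30 min at room temperature with biotinylated H3(1-18)K9me3 peptide (50 nM) in PBS pH 7.4, 0.01% Tween-20, then compound added for 30 min. AlphaScreen streptavidin donor/nickel chelate acceptor beads (10 ug/mL final), 30 min dark, luminescence read.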
L3MBTL1 inh = inhibitors of human L3MBTL1; 230,000 tested, 0.66% active; Q9Y468; AlphaScreen L3MBTL1–H3K9me1 peptide binding; AID 485360; Potency, µM (highest dose often 57.1 µM), for inactives: top-dose activity, negative = inhibition, actives largely listed as inhibitors; also: % is scaled to controls: 0 for no effect and ±100 for the full control effect; nearly all actives have a fitted effect of over 60% in size
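AlphaScreen proximity signal between nickel-chelate acceptor and streptavidin donor beads (final 10 ug/mL) reports binding of 50 nM L3MBTL1 to 75 nM biotin-H3 K9me1 peptide; complex incubated with compounds 30 min at room temperature; cefsulodin titration as control.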
JMJD2A Tudor inh = JMJD2A Tudor domain (human) inhibition; O75164; AlphaScreen JMJD2A-Tudor / H3K4me3 peptide binding; Potency, µM (highest dose often 114 µM), for the others: top-dose activity change, negative = inhibition, usual class: inhibitors; 390,000 tested, 4.4% active; AID 504339; also: % is scaled to controls: 0 for no effect and ±100 for the full control effect; nearly all actives have a fitted effect of over 50% in size
BAZ2B inh = inhibitors of human BAZ2B bromodomain; 360,000 tested, 4.4% active; AID 504333; Potency, µM (series often up to 114 µM), for inactives: at the highest dose activity change, negative = inhibition, hits mostly inhibitors; AlphaScreen BAZ2B-H3K14Ac peptide displacement; also: % is scaled to controls: 0 for no effect and ±100 for the full control effect; nearly all actives have a fitted effect of over 60% in size
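Multi-concentration screen (max 110 uM) measuring displacement of acetylated histone H3 peptide from BAZ2B by AlphaScreen, using 50 nM protein, 50 nM peptide and 10 ug/mL streptavidin donor plus Ni-chelate acceptor beads.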
An asterisk follows results filed as active; ? = inconclusive; · = not tested or not shown; ! = a repeat was not active; [ ] = remark or other dose. In the library only some 11% were active in any assay of this set; here they are far more common. Calls follow the shape of the dose curve; as a rule, active = well fitted inhibition curve with a large enough effect; inconclusive = small, poorly fitted or top-dose-only effect; inactive = no such curve, though single readings can be large or run the other way. Potency is read from the fitted curve at half-maximal effect.

SMILES	G9a block	HP1b binding inh	L3MBTL1 inh	JMJD2A Tudor inh	BAZ2B inh
CCc1ccc(N2C(=O)NC(=O)/C(=C\c3cccn3CCOc3ccc(C(C)C)cc3)C2=O)cc1	7.1µM*	19%	-4%	?	-18%
CCOc1ccc(C2c3c(-c4ccccc4O)n[nH]c3C(=O)N2Cc2ccncc2)cc1 (stereo unspecified)	3%[59 µM]	25%	·	?	-30%
CCCN(CCC)[C@H]1CCc2c(F)ccc(O)c2C1	50µM*	·	·	·	·
O=P(C(Cl)Cl)(N1CCCCC1)N1CCCCC1	4%	·	·	-1%	5%
OCCN(CC#CC(O)(c1ccccc1)C1CCCC1)CCO (stereo unspecified)	50µM*	23%	4%	?	-33%
Cc1ccc(Cl)cc1NC(=O)N(Cc1ccc2c(c1)OCO2)C1CCN(Cc2ccccc2)CC1	?	7%	·	?	?
CN1C(=O)NC(=O)/C(=C\C=C\c2ccccc2[N+](=O)[O-])C1=O	7.9µM*	?	-1%	?	?
CC(C)CN1CCC2(CC1)CCN(S(C)(=O)=O)CC2	7%[12.7 µM]	·	·	·	·
CCOC(=O)CCCc1cc[c]([Sb](=[O])([OH])[OH])cc1	·	1.3µM*	·	0.71µM*	·
O=C1NC(=O)N(c2ccc3c(c2)OCO3)C(=O)/C1=C/c1ccsc1	?	36%	-1%	-5%	-6%
O=P(OCC(F)(F)C(F)F)(N1CCCCC1)N1CCCCC1	45µM*	12%	2%	-3%	-5%
CC(OC(=O)COc1ccc(Nc2ccccc2)cc1)C(=O)N(C)c1ccccc1 (stereo unspecified)	40µM*	?	?	35µM*	22µM*
COc1ccc(/C=C2/C(=O)NC(=O)N(Cc3ccco3)C2=O)cc1	10µM*	·	8.9µM*	·	32µM*
Cc1c(OC(=O)N(C)C)ccc2c1O/C(=C\c1ccco1)C2=O	32µM*	10%	·	-17%	56µM*
CCCc1[nH]nc2c1C1(C(=O)N(CC(N)=O)c3ccccc31)C(C(=O)OC)=C(N)O2 (stereo unspecified)	-14%	54%	1%	20%	-23%
CCc1nn2c(=O)c(C)c(N3CCNCC3)nc2s1	·	·	·	-3%	·
CCCCC(=O)N/N=C/c1c(O)n(Cc2ccc(F)cc2)c(=O)[nH]c1=O	-12%	26%	·	-30%	?
CC1COC2=C1C(=O)C(=O)c1c2ccc2c1CCCC2(C)C (stereo unspecified)	7.1µM*	·	·	·	·
O=C1NCCN2CCCC12 (stereo unspecified)	13µM*	54%	4%	3%	-8%
COc1ccc(CC2C(=O)N(c3ccccc3)C(=O)N(c3ccccc3)C2=O)c(OC)c1	45µM*	30%	·	-19%	-5%
CC(N)Cc1c[nH]c2ccc(OCc3cccs3)cc12 (stereo unspecified)	21%[59 µM]	-8%	·	?	·
Cc1cc(N2C(=O)C3CCCN3C2c2ccccc2)no1 (stereo unspecified)	?	-25%	43%	28µM*	?
CN1C(=O)C(=Cc2cn(CC(=O)N3CCCCC3)c3ccccc23)C(=O)N(C)C1=O	?	2%	·	-11%	0%
CC[C@H](C)/C=C(C)/C=C/C1=CC2=C(Cl)C(=O)[C@@](C)(OC(C)=O)C(=O)C2=CO1	·	50µM*	·	56µM*	·
COc1ccc(CC2C(=O)NC(=O)N(c3ccccc3)C2=O)c(OC)c1 (stereo unspecified)	?	23%	-2%	-25%	?
SMILES	G9a block	HP1b binding inh	L3MBTL1 inh	JMJD2A Tudor inh	BAZ2B inh
COc1cc(C2c3cc4c(cc3C(O)[C@H]3COC(=O)C23)OCO4)cc(OC)c1OC (stereo partly specified)	-2%[2.33 µM]	·	·	·	·
CN1CCCCC1c1ccc(-c2cccnc2)nc1 (stereo unspecified)	-118%[59 µM]	32%	7%	-18%	?
O=C(O)CCCC[C@@H]1SC[C@@H]2NC(=O)N[C@@H]21	·	-72%	·	?	·
CCCc1[nH]nc2c1C1(C(=O)N(Cc3ccccc3)c3ccccc31)C(C(=O)OC)=C(N)O2 (stereo unspecified)	50µM*	13%	·	-25%	-33%
O=C(/C=C/c1ccc(Cl)cc1)NC(=S)N1C[C@H]2C[C@H](C1)c1cccc(=O)n1C2	18µM*	5%	3%	-21%	-34%
COc1ccccc1N1CCN(Cc2cc(C)c(C)cc2O)CC1	10%[59 µM]	-5%	·	-21%	-8%
COc1ccc(-c2noc(CN3C(=O)c4ccccc4C3=O)n2)cc1	?	23%	11%	-14%	12%
Cc1cc(C=C2C(=O)NC(=O)NC2=O)c(C)n1-c1cccnc1	-13%[12.7 µM]	10%	·	-25%	-2%
O=C(Oc1ccccc1)N1CCC2(CCN(Cc3ccccc3)CC2)CC1	8%[12.7 µM]	·	·	·	·
CCCCn1c(O)c(C=NC2CCCCC2N)c(=O)[nH]c1=O (stereo unspecified)	4µM*	42%	·	-23%	?
Cc1ccc2c(c1)=C/C(=C\c1c(O)[nH]c(=S)[nH]c1=O)C(=O)N=2	3.5µM*	·	-13%	·	?
N#Cc1ccc(CN2CC[C@@]3(CCCN(C(=O)Oc4ccccc4)C3)C2)cc1	0%[12.7 µM]	·	·	·	·
O=[As]O[As]=O (stereo unspecified)	26%[59 µM]	·	·	·	·
CN1CCN(c2ccc([N+](=O)[O-])c(Sc3ccccn3)c2)CC1	0%	8%	-14%	-17%	-18%
CCOP(=O)(OCC)/C(C#N)=C/c1cc(OC)ccc1OC	-8%[2.33 µM]	41%	10%	-8%	-6%
COC(=O)c1ccccc1OC(=O)c1ccc(Br)o1	1%[12.7 µM]	50%	3%[11.4 µM]	-9%	12%
CC1(C)CC(=O)C(C=NCCN2CCN(C(=O)Cc3ccc(F)cc3)CC2)=C(O)C1	35µM*	56%	-2%	-7%	7%
Cc1[nH]ccc2c1[nH]c1cc(=O)ccc12	50µM*	6%	2%	-9%	-12%
Cc1cc(S(=O)(=O)NCC(C)C)ccc1OCC(=O)N1CCN(Cc2ccccc2)CC1	-40%[12.7 µM]	-1%	·	-16%	-5%
CC(=NCCN1CCCCC1)c1c(O)n(Cc2ccccc2)c(=O)[nH]c1=O	40µM*	39%	-3%	-4%	5%
COc1cc(N2CCOCC2)ccc1/C=C1\C(=O)NC(=O)N(Cc2ccc3c(c2)OCO3)C1=O	40µM*	-10%	·	-31%	?
Cc1cc(=O)oc2cc(OCC(=O)N3CCN(Cc4ccccc4)CC3)ccc12	·	3%	0%	-3%	·
Cc1cccc(OCC(=O)N2CCN(Cc3cccnc3)CC2)c1	0%	?	2%	2.8µM*	?

Assay outcomes as filed in PubChem BioAssay.
